Data on 16 molecules can be found in PubChem BioAssay.

Unmarked numbers belong to inactive results. The source made the active and inactive calls. No stated cut-off is given here; in the data, active means inhibition above about 33%; inactive means the rest.

The assay is described as follows: compounds suppressing VP16-driven luciferase signal – cell-based, luminescence, high throughput, counter-screen for LRH-1 inverse agonist project (AID 651615). To be noted: Gal4-VP16 luciferase reporter cells, at 3.6 µM, stronger effect = higher value.
As usually defined, the inhibition is the change of the read-out against control, counted positive when it falls. `Cc1cc(C(=O)COC(=O)c2ccccc2Br)c(C)n1CC1CCCO1` (stereo unspecified): the inhibition was 48.6% (active).

In the case of `CC1CCc2nc(N)c(C#N)c(-c3cccnc3)c2C1` (stereo unspecified), the inhibition was 72.9% (active).

Turning to `O=C(CCl)N(c1ccccc1)C1CCS(=O)(=O)C1` (stereo unspecified), the inhibition was 16.8%.

`CC(=O)OC[C@]12CC[C@H]3[C@@](C)(CC[C@H]4C(C)(C)CCC[C@]34C)[C@@H]1CC(C1=CC(=O)OC1O)O2` (stereo partly specified): the inhibition was 95% (active).

Turning to `CC1CCCN(c2ncnc3c2cnn3-c2ccc(Cl)cc2)C1` (stereo unspecified), the inhibition was 66.5% (active).

In the case of `Cc1ccc(/C=C2\SC(=S)N(CCCC(=O)Nc3ccccn3)C2=O)cc1`, the inhibition was 39.1% (active).

As to `COc1ccc(-n2ncc3c(N(C)C4CCCCC4)ncnc32)cc1`, the inhibition was 20.2%.

Consider `c1csc(CNc2ccc3c(c2)OCCO3)c1`, for which the inhibition was -49.8%.

On to `Cc1cc(C(=O)COC(=O)c2ccccc2O)c(C)n1Cc1cccs1`, for which the inhibition was 73.6% (active).

Turning to `COc1ccccc1-c1nnc(Sc2nc([N+](=O)[O-])nn2C)o1`, the inhibition was 64.1% (active).

For `Nc1ccc(-c2cc3ccccc3oc2=O)cc1`, the inhibition was 34.1% (active).

With `OCC1OC(n2ccc3c2ncn2ncnc32)C(O)C1O` (stereo unspecified), the inhibition is 60.2% (active).

For `COc1ccc2cc3c(N)nn(C(=O)c4ccccc4[N+](=O)[O-])c3nc2c1`, the inhibition is 78% (active).

For the molecule `O=C(CC1CS(=O)(=O)CC1CC(=O)Nc1ccc2c(c1)OCCO2)Nc1ccc2c(c1)OCCO2` (stereo unspecified), the inhibition is -53.8%.

For `CC1CCC(C(C)C)C(OC(=O)Cn2c(-c3ccc(F)cc3)[n+](C)c3ccccc32)C1` (stereo unspecified), the inhibition is 93.7% (active).

For `CC(C)Nc1ncnc2ccc(Br)cc12`, the inhibition was 71% (active).
